The list is not random: actives were taken first. Their share in the collection is about 1.8%.
LGR2 inh: inhibitors of bursicon-induced LGR2 CRE-luciferase signal, primary screen, cell-based, HEK293, CRE-luciferase reporter, bursicon stimulation; bursicon-stimulated, 4 h; 380,000 tested, 0.35% active; Drosophila bursicon receptor LGR2 (rickets); inhibition, % at 9.99 µM;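 active = drop in luminescence signal, shown as inhibition above about 50% in the replicate tests, limit read from the data, passing the limit was not always enough; inconclusive = probably only some replicates passing the limit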;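 also: agonist challenge used bursicon conditioned medium at about half maximal strength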
CFTR F508del cor: F508del CFTR correction, initial screen, CFBE line, single point; CFBE cells, YFP halide quenching; stimulated with forskolin plus potentiator P3; % fluorescence drop versus neutral controls; activity (quench increase), % at 7.58 µM; 350,000 tested, 0.36% active;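 active = mean added fluorescence quench of at least 8% versus neutral control, with both replicates also reaching 8%; inconclusive = only one of the mean or replicate conditions met; inactive = mean below 8% and not both replicates reaching 8%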;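 also: cells transiently co-express mutant CFTR-F508del with the halide-sensitive YFP; corrector assay measuring rescue of mutant channel to the surface after 24 h compound exposure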
EWS-Fli block: EWS/Fli-driven NR0B1 reporter inhibitors, primary screen, A673 cells, NR0B1 luciferase, luminescence, MLPCN library; viability-normalised; inhibition, % at 12.6 µM; 350,000 tested, 0.67% active; AID 651661, 2012;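 active = mean inhibition of at least 50% after viability correction, with every replicate also passing that limit; inconclusive = mean reaches 50% but only one of two replicates passes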;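 also: firefly luciferase signal divided by Alamar Blue viability fluorescence both relative to DMSO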
PAX8 inh HTS: inhibitors of PAX8-driven TPO luciferase reporter, primary screen, RMG-I cells, single concentration. inhibition, % at 12.6 µM. 360,000 tested, 1.2% active. AID 652154, 2013. SteadyGlo, 24 h;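 active = mean replicate inhibition at least 60% with every replicate also reaching 60%; inconclusive = only one of the two criteria is met; inactive = mean below 60% and not all replicates reaching 60%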;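 also: luciferase light reporting Pax8 driven TPO promoter activity; plate controls were median of neutral control wells for no effect and mitoxantrone controls for full effect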
Active calls of the source: *; ! = a repeat was not active.

Screening COc1cccc(/C=C2\SC(=S)N(CCCC(=O)Nc3cc(C)on3)C2=O)c1 returned LGR2 inh 4, CFTR F508del cor -1 and EWS-Fli block 49.
`C[C@@H]1CN([C@H](C)CO)C(=O)c2cc(NC(=O)Nc3ccc(C(F)(F)F)cc3)ccc2O[C@@H]1CN(C)C(=O)Nc1ccc(C(F)(F)F)cc1` gave LGR2 inh -22, CFTR F508del cor 0, EWS-Fli block -7 and PAX8 inh HTS 13.
For COc1ccc(C2C(C#N)=C(N)N(N(C)C)C3=C2C(=O)CCC3)cc1 (configuration not stated) the results were LGR2 inh 2, CFTR F508del cor -2, EWS-Fli block 15 and PAX8 inh HTS -1.
`O=C(C[C@H]1C[C@@H]2c3cc(NC(=O)C4CCOCC4)ccc3O[C@@H]2[C@@H](CO)O1)NCc1ccc(Oc2ccccc2)cc1` gave LGR2 inh 11, CFTR F508del cor -2, EWS-Fli block 18 and PAX8 inh HTS 78*.
Screening CC(=O)c1c(C)[nH]c(C(=O)Nc2nc(-c3ccc(Cl)cc3)cs2)c1C returned LGR2 inh 2 and PAX8 inh HTS -23.
For CCN(CC(=O)Nc1c(F)cccc1F)C(=O)c1cc(S(=O)(=O)N(C)C)ccc1N1CCCC1 the results were LGR2 inh 7, CFTR F508del cor -1, EWS-Fli block -2 and PAX8 inh HTS 90*.
For CCCc1nc2ccccc2c(C(=O)OCC(=O)NCc2ccc3c(c2)OCO3)c1CC the results were LGR2 inh 4, CFTR F508del cor 9.0*, EWS-Fli block 20 and PAX8 inh HTS 5.
`CN1C(=O)/C(=C\C(=O)c2cccs2)c2ccccc21` gave LGR2 inh 24, CFTR F508del cor -1, EWS-Fli block 42 and PAX8 inh HTS 89*.
For O=C(Cn1nc(CNc2ccc(Br)cc2)[n+]2c1CCCCC2)c1ccc([N+](=O)[O-])cc1 the results were CFTR F508del cor -2, EWS-Fli block 12 and PAX8 inh HTS 71*.
Screening C=CC[C@H](CC(=O)N(CCO)Cc1ccccc1)C(=O)N[C@H](COC(=O)[C@@H](CC=C)Cc1ccc(F)cc1)Cc1ccccc1 returned LGR2 inh 31, CFTR F508del cor 2, EWS-Fli block 0 and PAX8 inh HTS 80*.
For Cc1cc(/C=N/n2c(COc3ccccc3C)nc3ccccc3c2=O)c(O)c([N+](=O)[O-])c1 the results were CFTR F508del cor 8.2*, EWS-Fli block -52 and PAX8 inh HTS 10.
For Cc1ccc(-c2ccc3c(c2)O[C@@H](CN(C)C(=O)Nc2ccc(F)cc2)[C@H](C)CN([C@H](C)CO)S3(=O)=O)cc1 the results were LGR2 inh 17, CFTR F508del cor 1 and EWS-Fli block 29.
`O=C(NCCc1ccccc1F)c1ccc2c(c1)OCCO2` gave LGR2 inh 102*, CFTR F508del cor -1, EWS-Fli block 90* and PAX8 inh HTS 110*.
Screening CCOC(=O)c1csc(NC(=O)c2ccc(OCC)cc2)n1 returned LGR2 inh 50, CFTR F508del cor 1, EWS-Fli block 53* and PAX8 inh HTS 10.
Screening Cc1nc2ccc(-c3nc4ccc(N)cc4[nH]3)cc2[nH]1 returned LGR2 inh -19, CFTR F508del cor -2, EWS-Fli block -19 and PAX8 inh HTS 69*.
For C[C@H](CO)N1C[C@H](C)[C@@H](CN(C)C(=O)Nc2ccc(F)cc2)Oc2ccc(NC(=O)Nc3ccc(C(F)(F)F)cc3)cc2C1=O the results were LGR2 inh -22, CFTR F508del cor -4 and EWS-Fli block -20.
Screening Nc1nc(C(=O)N2CCOCC2)nn1S(=O)(=O)c1ccc(Cl)cc1 returned PAX8 inh HTS 11.
For CS(=O)(=O)c1ccc(CNC(=O)C2(C(F)(F)F)CC(CCCO)CCCO2)cc1 (configuration not stated) the results were LGR2 inh 0, CFTR F508del cor -2, EWS-Fli block 59* and PAX8 inh HTS 22.
For CC(=O)NC(C)c1ccc(Cl)c(Cl)c1 (configuration not stated) the results were LGR2 inh 12.
Screening C/C=C(/C)C(=O)OC(C)(C)[C@@H]1Cc2c(ccc3ccc(=O)oc23)O1 returned LGR2 inh 8, CFTR F508del cor 1, EWS-Fli block -4 and PAX8 inh HTS -3.
`COc1ccc(S(=O)(=O)N(C)C[C@@H]2Oc3ccc(NS(=O)(=O)c4c(C)noc4C)cc3CC(=O)N([C@@H](C)CO)C[C@@H]2C)cc1` gave LGR2 inh 0, CFTR F508del cor -3, EWS-Fli block -9 and PAX8 inh HTS -2.
`O=C(Nc1nc(-c2ccccc2)cs1)c1ccccc1NS(=O)(=O)c1ccc(F)cc1` gave LGR2 inh inconclusive and PAX8 inh HTS 86*.
`CCCNC(=O)N1C[C@@H]2[C@H](c3ccccc31)[C@@H](CO)N2Cc1ccc(OC)cc1` gave LGR2 inh 7, CFTR F508del cor 0, EWS-Fli block 8 and PAX8 inh HTS -3.
`O=[N+]([O-])c1cc(C=NN2CCCCCC2)ccc1Cl` gave LGR2 inh -90, CFTR F508del cor 7, EWS-Fli block -107 and PAX8 inh HTS -210.
Screening COc1ccc(S(=O)(=O)N(C)C[C@H]2OCCCC[C@@H](C)Oc3ccc(NC(=O)Nc4ccc(C(F)(F)F)cc4)cc3C(=O)N([C@@H](C)CO)C[C@@H]2C)cc1 returned LGR2 inh 8, CFTR F508del cor 1, EWS-Fli block 63* and PAX8 inh HTS 55.
COc1ccc(-c2csc(NC(=S)NC(=O)/C=C/c3ccco3)n2)cc1Br was read as CFTR F508del cor 9.4*, EWS-Fli block 37 and PAX8 inh HTS 14.
For NC(=O)C(=O)N/N=C/c1c2ccccc2cc2ccccc12 the results were LGR2 inh -9, CFTR F508del cor 2 and EWS-Fli block -3.
CC1CCN(c2ccc(-c3cccs3)nn2)CC1 was read as LGR2 inh 75*, CFTR F508del cor -7, EWS-Fli block 89* and PAX8 inh HTS 84*.
For COc1ccc(-c2ccc(C3[C@H]4CNC[C@@H]3N4C(=O)Nc3cccc(OC)c3)cc2)cc1 (some centres not stated) the results were LGR2 inh -14, CFTR F508del cor -1, EWS-Fli block 59*! and PAX8 inh HTS 0.

High-throughput results deposited in PubChem BioAssay by Broad Institute.
